A selection follows.
aSyn 5UTR act: Activators working through SNCA 5'UTR binding (MLPCN) | alpha-synuclein 5'UTR reporter, activators screen | activity score, % (tested at 7.5 µM), hits read low | 7.1% of 300,000 active; in the data active means activity score below about -60%
Starred values were filed as active, the others as inactive.

SMILES	aSyn 5UTR act
Clc1ccccc1/C=N/Nc1cc(N2CCOCC2)ncn1	-151*
NNC(=O)c1cccc(COc2ccc3c(c2)CCC3)c1	71
Cc1cc(C(=O)COC(=O)c2ccc[nH]c2=O)c(C)n1C	-68*
Cc1cc2c(cc1C)CN(c1ccccc1)C2	-90*
CC1CCCC/C1=N\NC(=S)Nc1ccccc1 (stereo not given)	-132*
O=Cc1ccc(O)c2ncccc12	63
COc1cc(C2Nc3ccc4ncccc4c3C3=C2C(=O)CCC3)ccc1O (stereo not given)	-102*
CCN(CC)c1ccc(-c2nn3c(-c4n[nH]c5c4CCC5)nnc3s2)cc1	72
CC(=O)c1c(C)[nH]c(C(=O)NCCc2ccccc2)c1C	-102*
C(=N\NC1=Nc2cccc3cccc1c23)/c1ccccc1	-256*
COc1cc(C(=O)NCC(=O)N2CCN(S(=O)(=O)c3cc(C)ccc3C)CC2)cc(OC)c1OC	-75*
O=C(CN1C(=O)c2ccccc2S1(=O)=O)c1ccc2c(c1)OCCO2	111
Clc1ccc(-n2ncc3c(NCC4CCCO4)ncnc32)cc1 (stereo not given)	-89*
Cc1oc(-c2ccc3ccccc3c2)nc1CN(C)C(C)c1ccncn1 (stereo not given)	-80*
CC(C)CCSc1nc2ccccc2[nH]1	-107*
O=C(Nc1ccc(F)cc1)/C(Cl)=C/c1ccccc1	-258*
Cc1ccc(N=C2c3ccccc3C(=O)C2[N+](=O)[O-])cc1C (stereo not given)	-110*
CN(C)c1ccc(CC(=O)c2nc3ccccc3s2)cc1	-125*
CC1=C(CO)C(=O)OC([C@@H](C)C2CC[C@H]3C4C[C@H]5O[C@]56[C@@H](O)C=CC(=O)[C@]6(C)C4CC[C@]23C)C1 (stereo not given in full)	-91*
Cc1c(C)c(C)c2[nH]c(-c3ccc4c(c3)OCO4)nc2c1C	-76*
Cc1ccc(/C=C/C(=O)NCc2cccs2)c(C)c1	-132*
O=C(CCSc1nc2ccccc2s1)N/N=C/c1c(O)ccc2ccccc12	66
Fc1ccc(N2CCN(c3cnc4ccccc4n3)CC2)cc1	-251*
CSC1CCCCC1(O)CSc1nc2c(cc1C#N)CCCC2 (stereo not given)	56
OCCN1CCN(CC(O)COc2ccc(C34CC5CC(CC(C5)C3)C4)cc2)CC1 (stereo not given)	85
SMILES	aSyn 5UTR act
O=C(Nc1cccnc1)c1sc2cccc(F)c2c1Cl	-166*
CC(=O)NC(CSC(CC(=O)c1ccco1)c1ccc(C)cc1)C(=O)O (stereo not given)	-90*
CC1Oc2ccccc2N(CC(=O)Nc2ccc3c(c2)OCCO3)C1=O (stereo not given)	-77*
COc1ccc(OCc2cc(C(=O)N(C)Cc3cc(C4CC4)n[nH]3)no2)c(Cl)c1	-189*
CCOC(=O)C1(Cc2cccc(OC)c2)CCCN(C(=O)CSC)C1 (stereo not given)	-97*
Cc1ccc(C)c(N=Nc2nc3ccccc3n2C)c1	-202*
O=C(Nc1ccc(NC(=O)c2cc3ccccc3o2)cc1)c1ccco1	-95*
Cc1ccn2cc(-c3cccc(NC(=O)c4ccccc4)c3)nc2c1	-82*
O=C(OCCN1C(=O)c2cccc3c(N4CCOCC4)ccc(c23)C1=O)c1ccc(Cl)cc1Cl	99
COc1ccccc1NC(=O)c1oc2ccc(C)cc2c1C	-203*
Cc1cccc(-c2cnn(-c3ccccc3)c2N)c1	-129*
c1cncc(CSc2ccc(-c3cccs3)nn2)c1	-110*
Cc1cc(C)nc(SCC(=O)NC2=NN=C(c3ccc(Br)cc3)CS2)n1	-74*
Cc1ccc2nc(NC(=O)C3CC3C)sc2c1 (stereo not given)	-105*
C#CCn1cc(/C=N/Nc2nc3ccccc3[nH]2)c2ccccc21	-383*
Cc1ccc(C(=O)/C=C\Nc2ccc(C)c(C)c2)cc1	-195*
Cc1ccc(N=Nc2c(C)[nH]n(C(N)=S)c2=O)cc1C	-258*
Cc1ccsc1/C=N/Nc1nc2ccccc2[nH]1	-213*
CCC1CCCCN1C(=O)c1cc(-c2ccc(Cl)c(Cl)c2)on1 (stereo not given)	-94*
CSc1ccc(C2NC(=O)c3ccccc3N2)cc1 (stereo not given)	-126*
O=C1C(Cl)=C(Nc2ccccc2)C(=O)c2ccccc21	-190*
Fc1cccc(NCCc2c[nH]c3ccccc23)n1	-101*
N/C(=N\OC(=O)c1ccncc1)c1cccc([N+](=O)[O-])c1	-70*
CNc1nn(-c2cccc(Cl)c2)nc1N	-97*
O=C(CC(=O)c1ccccc1)Nc1cccnc1Cl	-119*
SMILES	aSyn 5UTR act
CC(=O)Nc1cccc(N/C=C(\C=O)c2nc3ccccc3o2)c1	-102*
COC(=O)c1ccc2nc(Nc3nc4ccc(F)cc4s3)sc2c1	75
O=C1C(C=Nc2ccccc2O)=C(O)c2ccccc21	-186*
CCn1c(/C=C/c2ccccc2Cl)nc2ccccc2c1=O	-191*
Cc1ccc(N=Cc2cccc(O)c2O)c(C)c1	-62*
C/C(=N/OC(=O)CC(C)C)c1cc(-c2ccc(Cl)cc2)no1	-146*
CC(Cc1ccccc1)NC(=O)c1ccc([N+](=O)[O-])cc1 (stereo not given)	-90*
CCOC(=O)N1CCN(S(=O)(=O)c2ccc(C(=O)NNc3nc4cc(C)cc(C)c4s3)cc2)CC1	66
O=C(c1ccc2c(c1)OCO2)N1CCc2ccccc2C1	-113*
COc1ccc(/C(N)=N/OC(=O)c2cccc([N+](=O)[O-])c2)cc1OC	-96*
CC(Oc1cccc(Cl)c1)C(=O)Nc1ccc([N+](=O)[O-])cn1 (stereo not given)	55
Cc1cnc(C(=O)Nc2ccccc2F)cn1	-91*
CC(=O)Nc1ccc(NC2=C/C(=N/S(=O)(=O)c3cccs3)c3ccccc3C2=O)cc1	83
COc1ccc(/C=C/C(=O)N(C)C2CCCCC2)cc1Br	-92*
Cc1cc2n(n1)SC(Nc1cccc3ccccc13)N2 (stereo not given)	-94*
Nc1ccccc1N=Cc1ccc(-c2cccc(Cl)c2)o1	-145*
O=C1NCCN/C1=C\C(=O)c1cccc(Br)c1	-62*
O=c1[nH]c(COc2ccc(Cl)cc2Cl)nc2ccccc12	-189*
O=C(Nc1ccccn1)c1ccco1	-100*
C=CCN(CC=C)CCOc1ccc(OC(C)C)cc1	-63*
Cc1ccc2nc(SCC(=O)Nc3cc(C(F)(F)F)ccc3N3CCOCC3)[nH]c2c1	96
COC(=O)c1ccc(COc2ccccc2/C=C(\C#N)C(=O)Nc2c(C)cccc2C)cc1	-82*
Nc1ccccc1NC(=O)c1ccccc1	-154*
COc1ccccc1C(=O)Nc1nnc(CCc2ccccc2)s1	-213*
Cc1cc(SCC(=O)c2ccccc2)nc(=O)[nH]1	-107*
SMILES	aSyn 5UTR act
CC(C)c1ccc(N(C(=O)c2ccco2)C(C(=O)NC2CCCC2)c2ccncc2)cc1 (stereo not given)	-150*
CSC1=NC(C)(C)CC2(C)Nc3ccccc3N12 (stereo not given)	-88*
CCOc1ccc(NC(=O)c2ccccc2-c2ccccc2C(=O)O)cc1	-63*
C(=C\c1nc(-c2ccncc2)no1)/c1ccccc1	-132*
CN(C)C(=S)Nc1nc2ccccc2s1	-137*
C=CCNc1nc(-c2cc3ccccc3o2)cs1	-73*
CCN(CC)CCCNC(=O)c1ccc2c3n(nc2c1)-c1ccc(Cl)cc1CO3	-246*
Fc1ccc(COc2cccc3cccnc23)cc1	-141*
O=C1c2ccccc2C(=O)c2c1oc(C(F)(F)F)c2C(=O)c1ccccc1	101
Cc1ccc2nsnc2c1S(=O)(=O)N(CCO)Cc1cc2cc3c(cc2[nH]c1=O)OCCO3	-90*

Bioassay records as filed in PubChem BioAssay.
